Experimental data reported in PubChem BioAssay (Tox21).
Inconclusive results are not listed. A number with no mark means an inactive call. Activity calls are given as the source filed them. Calls follow the shape of the dose curve; as a rule, active = well fitted cell-killing curve with a large enough effect in the repeat runs; inconclusive = weak or mixed curves, or effect the other way; inactive = flat fitted curve, though single readings scatter.

Assay: qHTS assay to identify small molecule agonists of the TGF-beta/Smad signaling pathway - cell viability counter screen (AID 1346829); also: top concentration of the series differs between compounds; nearly all actives have a fitted effect of over 45% in size
Conditions: SBE-bla HEK293T viability, CellTiter-Glo luminescence, 5 h; series mostly up to 76.8 µM; activity change, negative = cytotoxicity: at the top concentration
Description: National Center for Advancing Translational Sciences [NCATS]
NIH Chemical Genomics Center [NCGC]
U.S. Environmental Protection Agency [EPA]
National Institutes of Environmental Health Sciences [NIEHS]
National Toxicology Program [NTP]
U.S. Food and Drug Administration [FDA]
Transforming growth factor beta (TGF-beta) superfamily consists of a large number of structurally related dimeric proteins that act as hormones or local mediators in regulating a wide range of biological functions. This superfamily includes TGF-betas themselves, the bone morphogenetic proteins (BMPs) and the activins. These ligands induce oligomerization of serine/threonine receptor kinases and phosphorylate the cytoplasmic signaling molecules of Smad protein family. CellSensor SBE-bla HEK 293T cell line (Life Technologies, Carlsbad, CA), responsive to TGF-beta was used to screen Tox21 10K compound library for identification of agonists/antagonists of the Smad signaling pathway. This cell line contains a beta-lactamase reporter gene under control of the Smad binding element (SBE) stably integrated into HEK 293T cells. Also cytotoxicity of the compounds was tested in parallel by measuring the cell viability using CellTiter-Glo assay system in the same wells.
Tox21 Assay Protocol Summary:
SBE-bla HEK 293T cells were dispensed at 4,000/well in 6 uL of assay medium into black wall/clear-bottom 1536-well plates using a Multidrop Combi (ThermoFisher Scientific, Waltham, MA) dispenser. After the assay plates were incubated at 37 C and 5% CO2 for an overnight, 23 nL of compounds dissolved in DMSO, positive controls or DMSO only was transferred to the assay plate by a Pintool station (Kalypsys, San Diego, CA). The assay plates were incubated at 37 C and 5% CO2 for 5 hr. One uL of LiveBLAzer B/G FRET substrate (Life Technologies) was added using a Flying Reagent Dispenser (FRD, Aurora Discovery, San Diego, CA) and the plates were incubated at room temperature for 2 hr. Fluorescence intensity (405 nm excitation, 460 nm and 530 nm emissions) was measured using an Envision plate reader (PerkinElmer, Shelton, CT). For cytotoxicity read, 4 uL of CellTiter-Glo reagent (Promega Corporation, Madison, WI) was added to each well of the assay plates using FRD. After 30min incubation at room temperature, the luminescence intensity was measured using ViewLux plate reader (PerkinElmer).
% is scaled to controls: 0 for no effect and ±100 for the full control effect.

Row | SMILES | activity change, negative = cytotoxicity | Potency
1 | CCCCCCCCCCCC(=O)OCC(O)CO (stereo not given) | 1.48% | –
2 | CSSc1ccoc1C | -1.83% | –
3 | CCN(CC)c1cccc(O)c1 | 1.39% | –
4 | C/C(C=O)=C\c1ccccc1 | -5.08% | –
5 | COc1cc(NS(=O)(=O)c2ccc(N)cc2)nc(C)n1 | 0.511% [at 35.3 µM] | –
6 | CC/C=C\C/C=C\C/C=C\CCCCCCCC(=O)OCC | 8.19% | –
7 | CC(C)(C(=O)c1cccnc1)c1cccnc1 | 6.91% [at 35.3 µM] | –
8 | COc1ccc(CCN(C)CCCN2CCc3cc(OC)c(OC)cc3CC2=O)cc1OC | -0.5% [at 35.3 µM] | –
9 | CC(CCc1ccc(O)cc1)NCCc1ccc(O)c(O)c1 (stereo not given) | -5.12% [at 35.3 µM] | –
10 | CC(C)c1ccc(C(=O)N=C(N)N)cc1S(C)(=O)=O | 3.01% [at 35.3 µM] | –
11 | c1ccc(CCCc2ccncc2)cc1 | -14.8% | –
12 | CC(C)C(O)C(C)(C)CO (stereo not given) | -16.4% | –
13 | CC(CN(CCN(CC(C)OCCO)CC(C)OCCO)CC(C)OCCO)OCCO (stereo not given) | -4.75% | –
14 | O=C(NS(=O)(=O)/C=C/c1ccccc1)c1ccc(F)cc1Cl | -9.44% | –
15 | CN(C)CC/C=C1\c2ccccc2Sc2ccc(Cl)cc21 | -14.1% [at 35.3 µM] | –
16 | O=C(CCS)OCC(COC(=O)CCS)(COC(=O)CCS)COC(=O)CCS | -0.376% | –
17 | CCOC(=O)c1c(N)sc2c1CCN(Cc1ccccc1)C2 | -1.99% [at 35.3 µM] | –
18 | CC1C(C)(C)C2=C(C(=O)CCC2)C1(C)C (stereo not given) | 10% | –
19 | Nc1nc(-c2ccc([N+](=O)[O-])cc2)cs1 | -9.25% | –
20 | Cc1ccc(Nc2c(F)cccc2Cl)c(CC(=O)O)c1 | 6.75% [at 35.3 µM] | –

Row | SMILES | activity change, negative = cytotoxicity | Potency
21 | Nc1ccc(N=Nc2ccc(N)cc2)cc1 | 3.96% [at 35.3 µM] | –
22 | O=[N+]([O-])C1(Br)COCOC1 | -1.27% | –
23 | COc1cc(S(=O)(=O)Nc2ccccc2)c(OC)cc1N | -3% | –
24 | COc1ccc2nc(S(=O)Cc3ncc(C)c(OC)c3C)[nH]c2c1 (stereo not given) | – | inactive
25 | CCOC(=O)C(C)O (stereo not given) | -9.43% | –
26 | COc1cc(OC)c2ccc(=O)oc2c1 | 3.1% | –
27 | CC(C)COC(=O)COc1cc(Cl)c(Cl)cc1Cl | -2.6% | –
28 | CCCCCCCCCCCCCOS(=O)(=O)O | -4.74% | –
29 | CCCCCc1ccco1 | -7.02% [at 35.3 µM] | –
30 | CC(=O)OCCC1CCCCC1 | -0.721% | –
31 | CCCCCCC(O)CCOC(C)=O (stereo not given) | 4.56% [at 200 µM] | –
32 | CCCc1nc2c(C)cc(-c3nc4ccccc4n3C)cc2n1Cc1ccc(-c2ccccc2C(=O)O)cc1 | 11.3% [at 35.3 µM] | –
33 | CC1=CC[C@@]23C[C@@H]1C(C)(C)[C@@H]2CC[C@H]3C | -0.915% | –
34 | CCN(CC)C(=O)N1CCN(C)CC1 | 0.897% [at 35.3 µM] | –
35 | CCCCCCCC(=O)Oc1c(Br)cc(C#N)cc1Br | -3.11% | –
36 | SCCc1cnccn1 | -10.8% | –
37 | C=C(C)C(=O)OCCC(F)(F)C(F)(F)C(F)(F)C(F)(F)C(F)(F)C(F)(F)F | 7.93% | –
38 | CCCCCCOC(=O)CCCCC | 9.34% | –
39 | C[C@H](CS)C(=O)N1CCC[C@H]1C(=O)O | 6.93% [at 35.3 µM] | –
40 | CCC1CCC(CCC(=O)O)C1 (stereo not given) | -3.44% | –
